SMARCA2 act: activators of SMARCA2 function; 1% of 370,000 active; AID 652017; MG213 cells, MMTV-luciferase reporter, dexamethasone, overnight; activation, % at 9.1 µM; in the data active means activation above about 7.8%;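 further: 0% = vehicle wells and 100% = reference activator wells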
DAX1 inh-1: inhibitors of DAX1 repression of SF-1 activated StAR promoter. HEK293T StAR-luciferase reporter, SF-1/DAX-1 repression relief. inhibition, % at 6.8 µM. 1.1% of 370,000 active. AID 652010;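 active means inhibition above the mean over all tested compounds plus 3 SD, cut at about 3.6% in these data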;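 further: 0% = DAX-1 cells with DMSO and 100% = cells lacking DAX-1 with DMSO; higher inhibition means more luminescence from relief of DAX-1 repression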
hgDAF-12 ag: agonists of H. glycines DAF-12 nuclear receptor. activation, % at 6.8 µM. 1.8% of 370,000 active. HEK293 GAL4-hgDAF12 UAS-luciferase reporter, agonist luminescence; normalized to butyrate control. AID 687014;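 active means activation above a cutoff set at the mean of all screened compounds plus 3 SD, cut at about 10% in these data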;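 further: 0% = DMSO wells and 100% = sodium butyrate wells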
DAX1 inh-2: NR0B1 (DAX1) inhibition | AID 504766 | 0.99% of 340,000 active | HEK293 Gal4-DAX1 luciferase reporter, luminescence | inhibition, % at 6.75 µM;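 active means inhibition above the mean over all tested compounds plus 3 SD, cut at about 4.2% in these data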;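 further: 0% = DAX1-transfected cells with DMSO and 100% = empty-vector control cells with DMSO; inhibition shows as a rise in luminescence from relieved DAX1 repression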
Target sequence (P51843 207-470 limits assumed): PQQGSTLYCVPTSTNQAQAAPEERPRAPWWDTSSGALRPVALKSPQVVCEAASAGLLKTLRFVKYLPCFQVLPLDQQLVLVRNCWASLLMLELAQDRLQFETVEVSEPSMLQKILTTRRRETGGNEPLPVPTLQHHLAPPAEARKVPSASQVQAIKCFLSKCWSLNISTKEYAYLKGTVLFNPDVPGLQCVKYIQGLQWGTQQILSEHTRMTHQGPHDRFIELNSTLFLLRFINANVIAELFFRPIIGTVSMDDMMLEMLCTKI
hcDAF12 agonist: H. contortus DAF-12 activation, primary screen; HEK293 hcDAF-12 lit1-tk-luc reporter, luminescence; 0% DMSO, 100% Δ7-dafachronic acid; 1.4% of 370,000 active; activation, % at 6.8 µM; AID 652067;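 active means activation above the mean of all tested compounds plus 3 SD, cut at about 5.5% in these data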;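 further: 100% = response to 3 µM Δ7-dafachronic acid high control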
ssDAF-12 act: activators of S. stercoralis DAF-12 nuclear receptor | 1% of 370,000 active | HEK293 ssDAF-12/GRIP1 lit1-tk-luc reporter, luminescence; % of 3 µM dafachronic acid response | activation, % at 6.8 µM;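 active means activation above the mean over all tested compounds plus 3 SD, cut at about 0.9% in these data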;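 further: 0% = DMSO-only wells and 100% = 3 µM delta7-dafachronic acid wells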
SMARCA2 act conf: SMARCA2 activation, confirmation screen; shares compounds with SMARCA2 act; MG213 cells, MMTV-luciferase with dexamethasone, luminescence, overnight; MG213 cells expressing E1A, Rb sequestered; DMSO wells 0%, reference activator 100%; activation, % at 9.1 µM; 30% of 3,500 active; AID 652260;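 active means activation above its plate's cutoff, the mean activation of tested wells plus 3 SD, cut at about 7.9% in these data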
VP16 Luc act: activates GAL4-VP16 luciferase, flagging SMARCA2 activator hits | 41% of 3,500 active | HEK293 GAL4-VP16 pG5luc reporter, luciferase luminescence; scaled: DMSO wells 0%, SAHA wells 100% | activation, % at 9.1 µM | shares compounds with SMARCA2 act;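 active means activation above the solvent-only control well mean plus 3 SD, averaged across control plates, cut at about 5.2% in these data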
* hit, by the source's call; . = no result shown. The list is not random: actives were taken first. Their share in the collection is about 4.8%.

SMILES	SMARCA2 act	DAX1 inh-1	hgDAF-12 ag	DAX1 inh-2	hcDAF12 agonist	ssDAF-12 act	SMARCA2 act conf	VP16 Luc act
O=C(Nc1ccc(-c2nc3ccccc3[nH]2)cc1)C1CCCN(Cc2ccn[nH]2)C1 (configuration not stated)	18*	2	6	1	2	-1	7	5
COc1ccc(-c2nc(C#N)c(NCc3cccnc3)o2)cc1OC	10*	3	-1	1	-2	-1	-2	3
COc1ccccc1OCCNC(=O)c1ccc(C(C)(C)C)cc1	8.2*	1	5	2	2	0	7	5
O=C(NC(C(=O)N1CCCC1C(=O)NC1CCCC1)c1ccccc1)c1cccs1 (configuration not stated)	-2	0	-4	.	-1	-1	.	.
O=C(Nc1cccnc1)c1ccccc1Oc1ccccc1	0	-1	3	-1	3	0	.	.
CC1CCC2(CCC(=O)N2C[C@@H](O)c2ccccc2)CC1 (some centres not stated)	.	.	-1	.	0	-1	.	.
NC(=O)c1ccc(NCCc2cccs2)cc1	6	2	4	.	0	-1	.	.
CC1(NC(=O)NCCCCCCNC(=O)NC2(C)CCS(=O)(=O)C2)CCS(=O)(=O)C1 (configuration not stated)	-1	0	-2	2	-2	-1	.	.
CCn1cc(Br)c(C(=O)Nc2cccc(SC)c2)n1	8.0*	0	6	0	2	-1	4	4
O=C(N/N=C/c1ccccn1)c1ccc(Br)cc1	12*	-1	8	-2	3	0	-8	25*
COC(=O)N/N=C(\C)c1cccs1	-1	0	0	-2	3	-1	.	.
CCC1CCC/C1=N\NC(=O)c1ccccc1Cl (configuration not stated)	1	0	3	.	0	0	.	.
Cc1nn(-c2ccccc2)c(C)c1C=NNC(=O)CSc1nc2ccccc2n1C	-6	0	-2	.	-3	-2	.	.
O=C1c2ccccc2C(Nc2ccc(F)c(Cl)c2)N1c1ccccn1 (configuration not stated)	1	1	3	-1	1	-1	.	.
CN(C(=O)c1ccc2nc(N)sc2c1)c1ccccc1	0	0	-1	-1	-1	-1	.	.
O=C(OCCN1CCN(C2CN(Cc3cn(Cc4ccccc4F)nn3)S(=O)(=O)C2)CC1)c1cc2ccccc2o1 (configuration not stated)	5	0	3	.	-2	-1	.	.
COc1cc(/C=N/NS(=O)(=O)c2ccc(C)cc2)ccc1OCc1cccc(C(=O)O)c1	9.5*	2	10*	-8	3	0	6	19*
O=c1c(-c2ccc(F)cc2)coc2cc(O)ccc12	12*	3	9	2	5	-1	5	11*
O=C(CSc1ccccc1)N1CCN(c2ccccc2)CC1	2	0	5	0	1	-1	.	.
O=c1[nH]sc2ccccc12	8.9*	-1	-2	-1	2	-2	0	2
Cc1cc(C)cc(NS(=O)(=O)c2ccc3[nH]cc(C(=O)N4CCc5ccccc54)c(=O)c3c2)c1	-1	0	0	0	1	0	.	.
C[C@H](CO)N1C[C@H](C)[C@@H](CN(C)C(=O)CCC(F)(F)F)OCc2cn(nn2)CCCC1=O	8.4*	0	-1	.	0	0	0	1
Cc1nc2cc3ccccc3cc2s1	0	0	1	4	-1	-1	.	.
COc1ccc(C(=O)NCC2(c3ccc(OC)c(OC)c3)CCCC2)cc1OC	8.9*	-1	-1	1	-1	-2	-1	-1
Cc1ccc(N(NC(=O)C(O)(c2ccccc2)c2ccccc2)C(=O)CCl)cc1	-9	-1	3	-1	-2	-2	.	.
SMILES	SMARCA2 act	DAX1 inh-1	hgDAF-12 ag	DAX1 inh-2	hcDAF12 agonist	ssDAF-12 act	SMARCA2 act conf	VP16 Luc act
O=C1CN(C(=S)NC(=O)c2ccc(-c3ccccc3)cc2)CCN1	10*	0	-1	2	2	0	7	4
CCCN1CCC(NC(=S)Nc2ccc([N+](=O)[O-])cc2)CC1	2	1	0	3	4	-1	.	.
COc1ccc(CN2C(=O)[C@]3(NCCc4c3[nH]c3ccc(OC)cc43)c3cc(F)ccc32)cc1	-1	-1	-1	.	-3	0	.	.
C=C1C(=O)OC2C1CCC(C)C1C=CC(=O)C12C (configuration not stated)	21*	0	1	-2	0	0	21*	4
CC(C)CNC(=O)c1cc(-c2ccc3c(c2)OCO3)on1	4	3	9	3	3	0	.	.
COc1cc(C=O)ccc1OCc1ccccc1Br	15*	1	5	-1	6.2*	0	7	8.0*
Cc1ccc(Nc2cccccc2=O)cc1	9.3*	3	7	3	1	-1	7	8.4*
COc1ccc(NC(=O)c2cc(CC(C)C)on2)cc1OC	-1	1	7	1	0	0	.	.
Clc1cccc(Cc2c(-c3ccco3)nc3c4ccccc4ccn23)c1	24*	1	2	.	2	0	12*	10*
Cc1n[nH]c(=S)n1/N=C/c1cccc(OCc2ccccc2)c1	8.6*	0	0	1	0	-1	-1	2
CCCN(/C=N/c1sc2c(c1C#N)CCCCC2)CCC	15*	0	4	-1	-2	-1	0	2
CN1CCN(c2nc(-c3ccccc3Cl)nc3ccccc23)CC1	-2	0	4	0	0	-1	.	.
COC(=O)[C@]12C[C@H](CC(=O)N3CCSCC3)C(=O)N(Cc3ccc(Cl)cc3Cl)C1=C[C@H](C(C)(C)C)O[C@@H]2C	-6	-1	1	.	-3	-1	.	.
Nc1nc(N)c2sc3nc4c(cc3c2n1)CCC4	8.1*	1	5	2	1	-1	11*	5.1*

Bioassay records deposited in PubChem BioAssay by The Scripps Research Institute Molecular Screening Center.
